Compound activity (PubChem)
Y pestis TopoI: Yersinia pestis topoisomerase I inhibitors, primary screen, biochemical, cleavage product accumulation, plate reader, single point; DNA topoisomerase I (Yersinia pestis CO92); Y. pestis Topo-I cleavage product accumulation; activity, % at 10 µM; 0.064% of 360,000 active; AID 504884, 2011; in the data active means activity above about 50%, passing the limit was not always enough
GDH-TPI counter-1: GDH-TPI coupling enzyme inhibitors, primary screen, artefact control for M. tuberculosis FBA inhibitor project, biochemical, absorbance, full deck | inhibition, % at 4.8 µM | 1.2% of 360,000 active | AID 588335, 2011 | GDH-TPI coupled enzyme counterscreen, NADH absorbance; in the data active means inhibition above about 30%;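 further: 0% = DMSO wells and 100% = wells lacking the enzyme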
PrPC surface inh: inhibitors of human cell surface prion protein PrPC, primary screen, cell-based, TR-FRET | Major prion protein (Homo sapiens), P04156 | TR-FRET read-out | inhibition, % at 13.8 µM | 0.43% of 370,000 active | AID 720596, 2013; in the data active means inhibition above about 24%; further: 0% = median of the test wells and 100% = reference compound wells
PrP 5UTR inh: inhibition of PrP 5' UTR reporter expression | cell-based PrP 5' UTR mRNA reporter, plate reader | inhibition, % (no concentration beside the values) | 0.35% of 340,000 active; in the data active means inhibition above about 52%; further: 0 = median of the neutral control wells
Mtb FBA inh: Mtb FBA enzyme inhibitors, primary screen, biochemical, fluorescence, strain H37Rv | purified M. tuberculosis FBA, fluorescence read-out | inhibition, % at 1 µM | 2.3% of 360,000 active;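 further: 0% = vehicle and 100% = reference inhibitor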
Target sequence (P9WQA3 whole entry, looked up): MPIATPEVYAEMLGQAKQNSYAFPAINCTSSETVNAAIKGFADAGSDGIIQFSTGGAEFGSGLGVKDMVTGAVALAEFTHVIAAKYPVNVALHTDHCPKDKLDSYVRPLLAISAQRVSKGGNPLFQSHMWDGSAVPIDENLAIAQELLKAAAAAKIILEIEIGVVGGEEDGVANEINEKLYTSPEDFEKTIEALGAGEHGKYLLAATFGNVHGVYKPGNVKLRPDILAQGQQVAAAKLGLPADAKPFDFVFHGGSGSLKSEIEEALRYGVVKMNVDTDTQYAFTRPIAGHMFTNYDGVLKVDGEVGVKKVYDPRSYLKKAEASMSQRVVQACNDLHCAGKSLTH
Mtb hypoxia inh: PubChem AID 1159583; M. tuberculosis hypoxia-regulated fluorescent reporter, fluorescence; fluorescence inhibition, % (concentration not given with the values); 0.1% of 300,000 active; in the data active means fluorescence inhibition mostly above about 23%, no sharp cut-off; inactive means mostly below about 17%
Mtb FBA confirm: M. tuberculosis aldolase blockers, biochemical, fluorescence, strain H37Rv, confirmation; shares compounds with Mtb FBA inh; purified M. tuberculosis FBA, fluorescence read-out; inhibition, % at 1 µM; 78% of 5,600 active; AID 651616, 2012;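 further: 0% = vehicle wells and 100% = reference inhibitor wells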
GDH-TPI counter-2: GDH-TPI coupling enzyme inhibitors, artefact control for M. tuberculosis FBA inhibitor project, biochemical, fluorescence, high throughput; shares compounds with Mtb FBA inh; GDH-TPI coupled enzyme counterscreen; inhibition, % at 1 µM; 81% of 5,600 active; AID 652141, 2013; in the data active means inhibition above about 10%
* marks the source's active call; other numbers are inactive results; / = no result given; + = active, no number. An excerpt weighted towards active compounds, which were near 3.8% of everything screened. Unless noted, no stated cut-off is given here; in the data, active means inhibition above about 27%; inactive means the rest.

SMILES	Y pestis TopoI	GDH-TPI counter-1	PrPC surface inh	PrP 5UTR inh	Mtb FBA inh	Mtb hypoxia inh	Mtb FBA confirm	GDH-TPI counter-2
Cc1cccc(-c2c(NC(=O)c3ccco3)oc3c(C)cccc3c2=O)c1	2	14	2	-24	-2	-1	/	/
Cc1cc(OCC(=O)NC(Cc2ccc(Cl)cc2)C(=O)O)c2c3c(c(=O)oc2c1)CCCC3 (stereo unspecified)	6	14	3	-3	70*	/	0	-4
C[C@H](O)[C@@H]1CN2CCc3c([nH]c4ccccc34)[C@@H]2C[C@@H]1N(C)C(=O)Nc1cc(Cl)cc(Cl)c1	-9	10	-1	/	1	/	/	/
COc1ccc(-c2c(C)oc3c(CN4CCN(CCO)CC4)c(O)ccc3c2=O)cc1OC	-7	12	4	-22	31*	6	64*	58*
CSc1ccc(/C=C/C(=O)OCC(=O)NC(C)C)cc1	10	20	4	-17	58*	7	98*	93*
CSc1nc2ccc(NC(=O)c3cc4ccccc4o3)cc2s1	2	15	-5	-98	4	1	/	/
CC(C)CCNC(=O)c1cc(-c2cccs2)nc2ccccc12	10	11	0	-10	65*	14	-2	-4
N#Cc1ccc(-c2cccs2)nc1SCc1cccnc1	14	-2	15	/	34*	11	12	-5
CC(C)CC(CN1C(N)=NCC1C)NC(=O)CC12CC3CC(CC(C3)C1)C2 (stereo unspecified)	/	/	/	/	/	6	/	/
COc1ccc(OC)c(/C=N/NC(=O)c2[nH]ncc2Br)c1	0	21	5	/	39*	/	+	+
COc1ccc(OC)c2c1CCC2=O	-5	9	8	-33	30*	14	71*	51*
Cc1c(O)ccc2c(CN3CCOCC3)cc(=O)oc12	3	3	6	-15	71*	5	46*	38*
COc1cc(C(=O)Nc2cccc(-c3nncn3C)c2)cc(OC)c1OC	3	8	3	-20	-1	4	/	/
CC1(C)CC(=O)C=C(c2ccc3ccccc3c2)C1	32	16	-9	-6	40*	5	0	-5
Cc1nc(C)c(C(=O)NN=Cc2cc(Br)ccc2O)s1	/	/	/	/	/	-4	/	/
COCc1cc(=O)n2[nH]c(-c3cccs3)cc2n1	-1	-7	14	-33	30*	-12	65*	66*
CCCn1c(-c2cccs2)nc2ccccc21	6	20	4	-16	74*	/	+	174*
COc1ccc2oc(C(=O)OC(C)C(=O)N3CCC(C)CC3)c(C)c2c1 (stereo unspecified)	23	10	3	-16	44*	2	+	+
Cc1ccc2cc(C#N)c(NCCCNC(=O)C3CCCO3)nc2c1 (stereo unspecified)	3	-2	-5	-9	51*	6	92*	86*
CC(C)CC(=O)Nc1ccc2nn(-c3ccccc3)nc2c1	4	18	-4	-79	72*	7	3	-1
CSCCC(NC(=O)OC(C)(C)C)C(=O)Oc1ccc2c(=O)c(-c3ccc4c(c3)OCCO4)coc2c1 (stereo unspecified)	22	-4	6	-30	18	4	/	/
COC(=O)c1sccc1NC(=S)Nc1ccc(F)cc1F	-15	6	5	-15	70*	-4	79*	51*
CCOC(=O)c1cc(-c2cc3ccccc3o2)nc2c1c(=O)[nH]c(=O)n2CCOC	-2	5	-6	-16	46*	/	2	1
CC(=O)C(=NNc1ccc(Br)cc1)Sc1cccc2cccnc12	/	/	/	/	/	5	/	/
COc1ccc(CN2CCC(=O)N(CCO)CC2)cc1OC	5	9	-6	-26	1	5	/	/
SMILES	Y pestis TopoI	GDH-TPI counter-1	PrPC surface inh	PrP 5UTR inh	Mtb FBA inh	Mtb hypoxia inh	Mtb FBA confirm	GDH-TPI counter-2
COc1cccc(NC(=S)NN=C2CCCCc3ccccc32)c1	/	/	/	/	/	-7	/	/
COC(=O)NN=Cc1ccc(-c2cc(Cl)c(Cl)cc2Cl)o1	/	/	/	/	/	7	/	/
Cn1cccc1C=NNC(=O)CNc1ccc2ccccc2c1	/	/	/	/	/	-16	/	/
O=C(C1=CC(C2CC2)CC(OCCCCO)O1)N1CCOCC1 (stereo unspecified)	/	/	/	/	/	-5	/	/
Cc1c(O)ccc2c(CN3CCN(CCO)CC3)cc(=O)oc12	-4	14	3	-4	74*	8	69*	63*
CC(C)Cn1cc(-c2cccc3nccn23)cn1	3	4	-7	/	105*	/	0	-2
Cc1ccccc1N1CCN(S(=O)(=O)c2nnc(NC(=O)CC(C)C)s2)CC1	18	2	-3	-11	0	-1	/	/
CC(=O)n1cc(C=NNC(=O)c2cccc(O)c2)c2ccccc21	/	/	/	/	/	11	/	/
COc1ccc(-c2nnc(NC(=O)c3c(OC)cccc3OC)s2)cc1	8	27	4	-14	1	-8	/	/
Cn1c(=O)c2cc(NC(=O)Cc3cccnc3)ccc2n1-c1ccc2ccccc2c1	22	8	1	/	3	/	/	/
Cc1nc2ccc(NC(=O)N3CCCCC3)cc2nc1C	-4	6	-2	-20	63*	25	159*	130*
CCOC(=O)C1=C(COC(=O)/C=C/c2ccc(SC)cc2)NC(=O)NC1C (stereo unspecified)	8	19	-3	-9	40*	3	35*	23*
O=C(O)c1ccccc1Nc1ccccc1C(=O)O	-7	19	-1	-21	2	1	/	/
COc1ccc(CCNC(=O)CC(C)=NNC(=O)c2cnccn2)cc1	/	/	/	/	/	2	/	/
CCOC(=O)COc1ccc(C2CC(C)=NN2c2ccccc2)cc1 (stereo unspecified)	-12	1	-4	14	12	1	/	/
O=C1C=C(Nc2ccccc2C(=O)O)c2ccccc2C1=O	-10	12	-30	-10	38*	1	+	157*
CCCCC(CC)Cn1c(N)c(C#N)c2nc3ccccc3nc21 (stereo unspecified)	34	10	3	-26	50*	9	7	-5
O=C(C1CC=CC2CCN(Cc3ccccc3)C(=O)C21)N1CCN(c2ccccc2)CC1 (stereo unspecified)	/	/	/	/	/	13	/	/
Cc1cc(NCCO)c2ccccc2n1	0	7	-3	-21	0	0	/	/
Cc1ccccc1OCC(=O)NN=Cc1cccn1C	/	/	/	/	/	9	/	/
